# Assay results published in PubChem BioAssay (EPA / NIEHS).
# Inconclusive results are not listed. Activity calls are given as the source filed them. The calls were made as follows, unless noted: active = hit-call score of the fitted dose curve at least 0.9, where 1 is the maximum; inconclusive = response in the unintended direction; inactive = score below 0.9.
# What was measured:
# [1] = target: Cytochrome P450 2C19 (Homo sapiens) (UniProt P33261); assay: NVS_ADME_hCYP2C19: NovaScreen (NVS) CYP450-related Enzyme Activity (ADME) Assay for human CYP2C19 (AID 2283113);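 also: potency for inhibition seen as loss of fluorescent signal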
# In short: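 Fluorescence intensity was measured 1 hour after chemicals were added to insect-cell-derived recombinant CYP2C19 with fluorogenic substrate. Decreased signal versus acetonitrile control was taken as reduced enzyme activity; initial testing used 10 uM in duplicate.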
# [2] = target: rat CYP2A1, Cyp2a1 (gene 24894) (UniProt P11711); assay: NVS_ADME_rCYP2A1: NovaScreen (NVS) CYP450-related Enzyme Activity (ADME) Assay for rat CYP2A1 (AID 2283114; active = hit-call score of the fitted dose curve at least 0.9, where 1 is the maximum; inactive = score below 0.9)
# Sequence of rat CYP2A1, Cyp2a1 (gene 24894) (P11711 whole entry, looked up): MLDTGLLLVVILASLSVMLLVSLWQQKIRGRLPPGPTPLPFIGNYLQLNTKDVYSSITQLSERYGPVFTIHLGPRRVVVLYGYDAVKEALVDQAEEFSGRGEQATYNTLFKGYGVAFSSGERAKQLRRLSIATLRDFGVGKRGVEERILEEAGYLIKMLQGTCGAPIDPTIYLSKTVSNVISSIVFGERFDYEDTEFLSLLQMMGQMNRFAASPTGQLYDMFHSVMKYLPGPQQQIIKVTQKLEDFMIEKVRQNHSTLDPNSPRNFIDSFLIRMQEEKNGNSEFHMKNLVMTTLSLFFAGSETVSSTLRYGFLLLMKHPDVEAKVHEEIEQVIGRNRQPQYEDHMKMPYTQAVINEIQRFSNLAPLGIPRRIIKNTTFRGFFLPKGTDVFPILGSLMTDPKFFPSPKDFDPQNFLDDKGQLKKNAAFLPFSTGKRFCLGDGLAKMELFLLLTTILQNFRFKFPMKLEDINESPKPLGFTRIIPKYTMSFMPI
# In short: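 Recombinant rat CYP2A1, cell-free, fluorogenic substrate turnover read by fluorescence intensity 0.75 h after dosing. Primary screen at 10 uM in duplicate; actives rerun as concentration-response up to 20 uM; loss of signal versus acetonitrile control.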
# [3] = target: rat CYP2C13, Cyp2c13 (gene 171521) (UniProt P20814); assay: NVS_ADME_rCYP2C13: NovaScreen (NVS) CYP450-related Enzyme Activity (ADME) Assay for rat CYP2C13 (AID 2283121)
# Sequence of rat CYP2C13, Cyp2c13 (gene 171521) (P20814 whole entry, looked up): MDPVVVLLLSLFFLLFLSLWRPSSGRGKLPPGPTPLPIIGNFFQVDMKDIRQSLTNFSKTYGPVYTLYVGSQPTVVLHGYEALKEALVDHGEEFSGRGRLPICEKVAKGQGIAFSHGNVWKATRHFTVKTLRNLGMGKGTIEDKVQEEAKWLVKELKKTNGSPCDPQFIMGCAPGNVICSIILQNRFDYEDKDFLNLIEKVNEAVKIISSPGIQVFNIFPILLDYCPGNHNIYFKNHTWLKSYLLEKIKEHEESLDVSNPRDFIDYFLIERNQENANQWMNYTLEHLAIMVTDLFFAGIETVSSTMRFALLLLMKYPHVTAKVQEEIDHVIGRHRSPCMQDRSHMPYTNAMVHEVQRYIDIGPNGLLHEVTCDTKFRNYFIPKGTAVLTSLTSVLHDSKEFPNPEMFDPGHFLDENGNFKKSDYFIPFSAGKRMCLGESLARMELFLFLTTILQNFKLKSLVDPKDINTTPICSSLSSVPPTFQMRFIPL
# In short: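 Recombinant rat CYP2C13 with fluorogenic substrate, 0.75 h cell-free incubation; primary screen in duplicate at 10 uM, actives followed in concentration series. Fluorescence loss relative to acetonitrile control indicates inhibition.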
# [4] = target: sheep Cyclooxygenase-2 (Cox2), PTGS2 (gene 443460) (UniProt P79208); assay: NVS_ENZ_oCOX2: NovaScreen (NVS) Enzymatic Assay for sheep Cyclooxygenase-2 (Cox2) (AID 2283231)
# In short: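 Enzyme extracted from ovine placenta tested cell-free; activity read colorimetrically by absorbance 0.66 hour after dosing. Primary screen in duplicate at 25 uM; hits rerun as concentration series to 50 uM, loss of signal versus DMSO baseline.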
# [5] = target: human Ephrin type-A Receptor 1 (EphA1), EPHA1 (gene 2041) (UniProt P21709); assay: NVS_ENZ_hEphA1: NovaScreen (NVS) Enzymatic Assay for human Ephrin type-A Receptor 1 (EphA1) (AID 2283158);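 also: activity is signal loss versus DMSO meaning EphA1 kinase inhibition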
# Sequence of human Ephrin type-A Receptor 1 (EphA1), EPHA1 (gene 2041) (P21709 whole entry, looked up): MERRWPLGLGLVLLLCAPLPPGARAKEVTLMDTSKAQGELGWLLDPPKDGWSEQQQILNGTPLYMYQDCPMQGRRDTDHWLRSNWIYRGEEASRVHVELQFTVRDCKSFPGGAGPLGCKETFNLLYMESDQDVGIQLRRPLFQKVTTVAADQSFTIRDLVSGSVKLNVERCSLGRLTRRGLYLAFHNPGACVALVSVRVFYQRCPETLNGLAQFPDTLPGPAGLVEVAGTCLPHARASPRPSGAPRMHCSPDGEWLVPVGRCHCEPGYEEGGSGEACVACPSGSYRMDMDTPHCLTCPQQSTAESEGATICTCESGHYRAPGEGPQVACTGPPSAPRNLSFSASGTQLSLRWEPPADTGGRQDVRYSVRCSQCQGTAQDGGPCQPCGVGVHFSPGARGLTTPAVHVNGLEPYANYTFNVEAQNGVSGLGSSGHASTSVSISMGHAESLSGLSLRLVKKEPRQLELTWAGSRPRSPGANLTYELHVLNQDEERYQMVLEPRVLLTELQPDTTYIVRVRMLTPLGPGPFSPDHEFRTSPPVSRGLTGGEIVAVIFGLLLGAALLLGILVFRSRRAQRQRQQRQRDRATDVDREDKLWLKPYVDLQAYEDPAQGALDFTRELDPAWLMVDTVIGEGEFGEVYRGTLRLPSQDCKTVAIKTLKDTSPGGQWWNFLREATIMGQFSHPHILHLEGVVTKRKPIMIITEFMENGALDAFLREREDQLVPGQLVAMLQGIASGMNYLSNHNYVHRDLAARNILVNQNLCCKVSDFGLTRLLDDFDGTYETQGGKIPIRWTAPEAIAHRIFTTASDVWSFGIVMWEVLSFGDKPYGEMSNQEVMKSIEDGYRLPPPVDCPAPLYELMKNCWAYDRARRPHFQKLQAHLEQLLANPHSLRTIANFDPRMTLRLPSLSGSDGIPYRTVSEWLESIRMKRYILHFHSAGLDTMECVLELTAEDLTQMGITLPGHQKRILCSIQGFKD
# In short: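 Chemicals first tested in duplicate at 25 uM against recombinant EphA1 with a fluorescent substrate; those passing threshold went to singleton dose-response topping at 50 uM. Activity read 1 h later as mobility-shift fluorescence, loss of signal relative to DMSO.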
# [6] = target: human Phosphoinositide 3-kinase alpha (PI3Ka), PIK3CA (gene 5290) (UniProt P42336); assay: NVS_ENZ_hPI3Ka: NovaScreen (NVS) Enzymatic Assay for human Phosphoinositide 3-kinase alpha (PI3Ka) (AID 2283196)
# In short: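 Enzyme activity as fluorescence after mobility-shift separation of substrate and product, 1 h reaction, recombinant human PI3Kα; concentration-response to 50 uM max for chemicals passing a 25 uM duplicate screen.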
# [7] = target: Cytochrome P450 3A4 (Homo sapiens) (UniProt P08684); assay: NVS_ADME_hCYP3A4: NovaScreen (NVS) CYP450-related Enzyme Activity (ADME) Assay for human CYP3A4 (AID 2283110)
# Sequence of Cytochrome P450 3A4 (Homo sapiens) (P08684 whole entry, looked up): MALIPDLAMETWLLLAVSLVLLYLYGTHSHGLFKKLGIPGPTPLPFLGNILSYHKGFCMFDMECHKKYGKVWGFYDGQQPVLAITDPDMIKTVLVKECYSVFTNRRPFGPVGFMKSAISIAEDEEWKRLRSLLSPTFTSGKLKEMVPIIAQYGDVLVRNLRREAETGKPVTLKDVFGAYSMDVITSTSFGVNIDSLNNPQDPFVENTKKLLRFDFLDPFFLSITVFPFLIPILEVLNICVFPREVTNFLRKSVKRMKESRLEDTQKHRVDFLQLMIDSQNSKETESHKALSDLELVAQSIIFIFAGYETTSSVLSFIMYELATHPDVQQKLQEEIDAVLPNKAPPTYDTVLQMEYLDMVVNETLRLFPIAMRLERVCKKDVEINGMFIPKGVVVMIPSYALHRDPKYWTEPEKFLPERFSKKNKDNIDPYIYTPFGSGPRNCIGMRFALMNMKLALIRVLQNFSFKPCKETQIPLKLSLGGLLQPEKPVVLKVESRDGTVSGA
# In short: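 Cell-free assay using insect-cell-expressed human CYP3A4 with a fluorogenic substrate; fluorescence intensity was read 0.33 hour after dosing. Loss of signal relative to acetonitrile vehicle indicated inhibition. Primary single-concentration screen at 10 uM, in duplicate, then concentration series.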
# [8] = target: human Caspase 5 (CASP5), CASP5 (gene 838) (UniProt P51878); assay: NVS_ENZ_hCASP5: NovaScreen (NVS) Enzymatic Assay for human Caspase 5 (CASP5) (AID 2283137)
# Sequence of human Caspase 5 (CASP5), CASP5 (gene 838) (P51878 whole entry, looked up): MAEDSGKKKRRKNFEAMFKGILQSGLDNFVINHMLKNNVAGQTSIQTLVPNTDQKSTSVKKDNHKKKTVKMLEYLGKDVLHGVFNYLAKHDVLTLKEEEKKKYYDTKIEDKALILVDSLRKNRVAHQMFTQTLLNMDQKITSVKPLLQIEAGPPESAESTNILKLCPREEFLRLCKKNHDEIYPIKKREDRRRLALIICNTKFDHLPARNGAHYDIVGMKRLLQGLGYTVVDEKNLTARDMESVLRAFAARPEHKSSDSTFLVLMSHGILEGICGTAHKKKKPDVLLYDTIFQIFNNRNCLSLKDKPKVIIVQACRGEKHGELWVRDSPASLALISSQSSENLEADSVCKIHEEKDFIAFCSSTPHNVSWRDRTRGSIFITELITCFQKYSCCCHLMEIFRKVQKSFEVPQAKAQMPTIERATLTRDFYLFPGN
# In short: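 Recombinant human caspase 5 expressed in E. coli, fluorogenic substrate, fluorescence read 2 h after dosing. Single-point 25 uM duplicate screen, then concentration-response to maximum 50 uM for actives; DMSO baseline.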
# [9] = target: sheep Cyclooxygenase-1 (Cox1), PTGS1 (gene 443551) (UniProt P05979); assay: NVS_ENZ_oCOX1: NovaScreen (NVS) Enzymatic Assay for sheep Cyclooxygenase-1 (Cox1) (AID 2283239);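 also: actives reduce cyclooxygenase activity so potencies are for inhibitors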
# Sequence of sheep Cyclooxygenase-1 (Cox1), PTGS1 (gene 443551) (P05979 whole entry, looked up): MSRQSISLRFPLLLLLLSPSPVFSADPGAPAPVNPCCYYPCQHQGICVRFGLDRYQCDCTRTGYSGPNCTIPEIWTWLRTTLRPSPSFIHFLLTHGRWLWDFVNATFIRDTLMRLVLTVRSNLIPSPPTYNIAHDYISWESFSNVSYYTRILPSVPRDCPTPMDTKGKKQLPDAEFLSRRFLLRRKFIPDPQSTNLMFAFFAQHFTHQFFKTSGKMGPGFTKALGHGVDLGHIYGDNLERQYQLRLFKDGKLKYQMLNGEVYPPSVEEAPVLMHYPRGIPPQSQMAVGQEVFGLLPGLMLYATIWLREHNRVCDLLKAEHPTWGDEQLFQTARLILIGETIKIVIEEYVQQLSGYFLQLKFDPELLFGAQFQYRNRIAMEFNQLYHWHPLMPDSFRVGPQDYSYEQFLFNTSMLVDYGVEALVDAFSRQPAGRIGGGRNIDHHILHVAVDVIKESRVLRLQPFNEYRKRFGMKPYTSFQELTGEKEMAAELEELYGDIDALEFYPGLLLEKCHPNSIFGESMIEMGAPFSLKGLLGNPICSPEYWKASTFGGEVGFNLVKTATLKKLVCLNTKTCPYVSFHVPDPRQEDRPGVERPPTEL
# In short: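 Absorbance read-out of cyclooxygenase activity in a cell-free preparation from sheep seminal vesicles, taken 0.66 hour after dosing. Initial testing was in duplicate at 25 uM, and confirmatory testing was run in concentration series.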
# [10] = target: human CYP2C9, CYP2C9 (gene 1559) (UniProt P11712); assay: NVS_ADME_hCYP2C9: NovaScreen (NVS) CYP450-related Enzyme Activity (ADME) Assay for human CYP2C9 (AID 2283108)
# Sequence of human CYP2C9, CYP2C9 (gene 1559) (P11712 whole entry, looked up): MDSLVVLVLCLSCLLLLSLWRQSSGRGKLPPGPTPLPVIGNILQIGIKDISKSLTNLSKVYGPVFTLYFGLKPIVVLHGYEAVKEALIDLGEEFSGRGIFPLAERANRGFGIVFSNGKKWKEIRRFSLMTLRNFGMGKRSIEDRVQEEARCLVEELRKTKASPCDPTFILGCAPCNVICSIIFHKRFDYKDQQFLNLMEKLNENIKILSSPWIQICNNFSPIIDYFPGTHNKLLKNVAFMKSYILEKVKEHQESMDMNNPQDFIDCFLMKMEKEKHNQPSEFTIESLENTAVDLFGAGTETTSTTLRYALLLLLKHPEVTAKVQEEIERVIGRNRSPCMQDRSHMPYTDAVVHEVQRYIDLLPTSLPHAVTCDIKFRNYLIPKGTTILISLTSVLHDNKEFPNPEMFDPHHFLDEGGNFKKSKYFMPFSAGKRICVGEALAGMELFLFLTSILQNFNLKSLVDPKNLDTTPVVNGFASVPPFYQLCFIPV
# In short: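 Cell-free assay of recombinant human CYP2C9 produced in Sf9 cells, with enzyme activity read by fluorescence intensity 0.75 h after compound addition. Loss of signal versus an acetonitrile negative control indicates inhibition. Primary screen used 10 uM in duplicate; actives were retested in concentration series.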
# [11] = target: human Vascular Endothelial Growth Factor Receptor 1 (VEGFR1), FLT1 (gene 2321) (UniProt P17948); assay: NVS_ENZ_hVEGFR1: NovaScreen (NVS) Enzymatic Assay for human Vascular Endothelial Growth Factor Receptor 1 (VEGFR1) (AID 2283226)
# In short: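 Cell-free assay of recombinant human VEGFR1 kinase with substrate, measured 1 h after dosing; fluorescence with electrophoretic mobility-shift separation of substrate and product, referenced to DMSO; primary screen at 25 uM in duplicate, actives then run in concentration series.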
# [12] = target: human Phosphodiesterase 10 (PDE10), PDE10A (gene 10846) (UniProt Q9Y233); assay: NVS_ENZ_hPDE10: NovaScreen (NVS) Enzymatic Assay for human Phosphodiesterase 10 (PDE10) (AID 2283195)
# Sequence of human Phosphodiesterase 10 (PDE10), PDE10A (gene 10846) (Q9Y233 whole entry, looked up): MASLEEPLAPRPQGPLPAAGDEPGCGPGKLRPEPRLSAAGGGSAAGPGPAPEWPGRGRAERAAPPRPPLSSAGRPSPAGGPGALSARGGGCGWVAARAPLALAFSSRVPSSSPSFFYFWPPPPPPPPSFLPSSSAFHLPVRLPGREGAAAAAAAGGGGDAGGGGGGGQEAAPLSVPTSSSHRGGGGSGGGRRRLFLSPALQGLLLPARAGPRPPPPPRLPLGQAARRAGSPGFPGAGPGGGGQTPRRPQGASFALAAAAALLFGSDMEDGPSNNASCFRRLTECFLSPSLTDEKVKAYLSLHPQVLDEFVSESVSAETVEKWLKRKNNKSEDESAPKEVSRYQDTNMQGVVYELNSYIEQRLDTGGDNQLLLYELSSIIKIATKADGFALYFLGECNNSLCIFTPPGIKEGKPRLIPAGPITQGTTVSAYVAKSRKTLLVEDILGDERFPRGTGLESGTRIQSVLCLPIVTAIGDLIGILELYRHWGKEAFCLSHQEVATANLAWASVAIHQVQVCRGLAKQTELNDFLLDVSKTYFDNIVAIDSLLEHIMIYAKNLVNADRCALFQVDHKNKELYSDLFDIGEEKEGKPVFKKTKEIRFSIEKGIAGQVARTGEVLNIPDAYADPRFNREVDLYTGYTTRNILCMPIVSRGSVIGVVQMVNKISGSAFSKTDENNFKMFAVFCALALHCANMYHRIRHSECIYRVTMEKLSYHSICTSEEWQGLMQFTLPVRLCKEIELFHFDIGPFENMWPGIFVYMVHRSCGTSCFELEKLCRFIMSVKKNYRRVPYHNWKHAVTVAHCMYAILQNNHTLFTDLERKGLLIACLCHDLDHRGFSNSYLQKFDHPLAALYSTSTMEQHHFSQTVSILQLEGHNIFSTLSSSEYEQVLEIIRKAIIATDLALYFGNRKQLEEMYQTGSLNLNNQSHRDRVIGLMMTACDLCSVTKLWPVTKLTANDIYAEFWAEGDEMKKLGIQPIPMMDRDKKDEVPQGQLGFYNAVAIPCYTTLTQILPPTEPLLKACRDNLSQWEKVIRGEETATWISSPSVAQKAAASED
# In short: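 Fluorescence/mobility-shift readout of PDE10A enzyme activity, taken 1 h post-dosing. Primary screen in duplicate at 25 uM; actives (e.g. ≥30% inhibition) retested as singleton concentration-response, top concentration 50 uM.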
smiles,measurement,setting,value
C[C@]12CC[C@H]3C(=CCc4cc(O)ccc43)[C@@H]1CCC2=O,AC50,[1],1.95 µM (active)
CCCCCCCCn1sc(Cl)c(Cl)c1=O,AC50,[1],8.26 µM (active)
same,outcome,[2],inactive
same,outcome,[3],inactive
same,outcome,[4],inactive
Cc1cc(O)c(C(C)(C)C)cc1C(C)(C)C,outcome,[5],inactive
same,outcome,[6],inactive
COC(=O)c1ccc(C=O)cc1,AC50,[7],0.00779 µM (active)
CC1=CC2C3C=CC(C3)C2C1C (stereo not given),AC50,[8],13.1 µM (active)
same,AC50,[9],30.4 µM (active)
CC(C)=CCCC(C)O (stereo not given),outcome,[10],inactive
C=CCOC(=O)CC(C)C,outcome,[5],inactive
same,outcome,[11],inactive
Brc1ccccn1,outcome,[12],inactive
Nc1cccnc1N,outcome,[12],inactive
